Source: PubChem BioAssay (NCI)
Compounds without any hit were thinned out: in the full panel of roughly 83,000, 20% have a hit.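 Treatment: one concentration, 48 hours, 96-well format. Scoring: percent growth, with anything below 10 considered active.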 A number with no mark means an inactive call. Calls of active or inactive are those of the source.

test system: SN12C renal; test: NCI-60 one-dose screen, 48 h (100 = growth as untreated, 0 = no growth, -100 = all killed); conditions: 10 µM unless noted

| SMILES | growth |
| --- | --- |
| O=C(Oc1ccccc1)c1ccccc1Cl | 107% |
| COc1ccc(-c2nc(SCC(C)C)nc(Nc3ccc(C(=O)O)cc3)c2C#N)cc1 | 102% |
| C[C@@H](c1ccc2c(c1)[nH]c1ccc(Cl)cc12)c1nc2ccccc2[nH]1 | 89.6% |
| Cc1nnc(/N=C2\NC(=O)/C(=C/C=C/c3ccccc3)S2)s1 | 66.2% |
| CCOc1ccccc1/C=N\N=C(N/N=C/c1ccccc1OCC)N/N=C/c1ccccc1OCC | 15.4% |
| CCOC(=O)CSSCC(=O)OCC | 103% |
| O=C(O)c1ccc(Br)nc1 | 98.1% |
| O=C(O)c1ccc(-c2nn(-c3ccc(C(=O)O)cc3)cc2CNc2ccc(Br)cc2)cc1 | 111% |
| NC(N)=N/N=C/c1cccc(Br)c1 | 101% |
| C=CCNC(=S)NNc1ccc([N+](=O)[O-])cn1 | 100% |
| CCCC(=O)Nc1ccccc1C(=O)O | 109% |
| O=C(/C=C1\C(=O)N(Cc2ccc([N+](=O)[O-])cc2)c2ccccc21)c1ccc(OCCN2CCCCC2)cc1 | -67% (active) |
| COc1cc2cc3cc4cc(OC)c(OC)cc4c(C)[n+]3cc2cc1OC (tested in a mixture with another compound) | 85.7% |
| COc1ccc(-c2nc(N)n(C(=S)Nc3ccccc3)n2)cc1 | 100% |
| Nc1ccc(N=Nc2ccccc2)c2cc(S(=O)(=O)O)ccc12 | 108% |
| O=C(C(=O)N1CCOCC1)c1ccc(O[C@H]2O[C@H](CO)[C@@H](O)[C@H](O)[C@@H]2O)cc1 | 101% |
